# Screening results as filed in PubChem BioAssay.
# GLP1R inv ag: inverse agonists of human GLP-1 receptor. HEK293 GLP-1R CRE-luciferase, luminescence, 24 h; GLP-1R form is constitutively active. Potency, µM (top dose mostly 38.3 µM), usual class: inhibitors. P43220. actives 1.6% (n = 410,000); further: nearly all actives have a fitted effect of over 55% in size
# Target sequence (P43220 whole entry, looked up): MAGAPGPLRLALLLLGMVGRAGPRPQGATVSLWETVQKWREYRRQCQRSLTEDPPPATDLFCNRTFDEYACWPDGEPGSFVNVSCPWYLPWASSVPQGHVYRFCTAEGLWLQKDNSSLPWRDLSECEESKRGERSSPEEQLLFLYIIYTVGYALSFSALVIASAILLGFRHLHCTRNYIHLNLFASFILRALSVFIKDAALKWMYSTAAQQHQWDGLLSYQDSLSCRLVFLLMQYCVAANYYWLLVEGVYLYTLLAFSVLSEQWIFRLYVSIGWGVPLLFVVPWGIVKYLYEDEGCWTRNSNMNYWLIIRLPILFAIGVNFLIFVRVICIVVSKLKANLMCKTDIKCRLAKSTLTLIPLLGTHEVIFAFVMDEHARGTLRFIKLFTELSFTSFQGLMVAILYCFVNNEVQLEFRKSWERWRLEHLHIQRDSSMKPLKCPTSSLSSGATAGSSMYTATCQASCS
#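 Seeding at 200 cells/uL, 12 h culture, 24 hr compound treatment, then luciferase reagent and a luminescence read; cells are HEK293 stably expressing a constitutively active GLP-1R plus cAMP-responsive luciferase.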
# GLP1R cytotox: cytotoxicity in counter-screen for GLP-1R inverse agonists. HEK293 cAMP-luciferase reporter cells, luminescence, 24 h. actives 0.13% (n = 410,000). Potency, µM (highest dose often 38.3 µM), usual class: inhibitors;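 further: loss of luciferase light is scored as toxicity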
#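 Cells in DMEM/10% Nu serum/1% pen-strep, 1536-well format. Pre-incubated 12 h, dosed with 23 nL compound, incubated a further 24 h. Luciferase detection, 12 min at room temp, luminescence.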
# GLP1R ag: activates the human GLP-1 receptor; P43220; HEK293 GLP-1R CRE-luciferase, luminescence, 4-6 h; cells express a hypersensitive GLP-1R form; Potency, µM (doses to about 45.6 µM), usual class: activators; actives 0.007% (n = 380,000); AID 624172
# PTHR1 ag: PTHR1 (human) receptor agonism; Potency, µM (top dose mostly 115 µM), usual class: activators; actives 0.075% (n = 410,000); AID 743266; Q03431; HEK293 GP2 PTHR1 cells, GloSensor cAMP luminescence, 1 h; further: nearly all actives have a fitted effect of over 55% in size
#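 HEK-293-derived GP2 cells expressing PTHR1 and a GloSensor cAMP reporter, 3,000/well, plated overnight, given luciferin plus IBMX (each 0.5 mM as added) for 1 h at 37 °C, then compound for 1 h at 37 °C. Luminescence was read after 15 min at room temperature.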
# Numbers stand for hits; 0 = inactive; ? = inconclusive; - = no result shown; [ ] = dose if it differs, or a comment. A selection: hits, their analogues and other compounds. The true share with any hit is near 1.7%. The call rests on the fitted dose curve; in most records, active means well fitted curve in the direction sought with a large enough effect; inconclusive means small, poorly fitted or top-dose-only effect, or another doubt; inactive means no such curve, though single readings can be large; an effect the other way counts as inactive or inconclusive.
SMILES,GLP1R inv ag,GLP1R cytotox,GLP1R ag,PTHR1 ag
COc1cc(OC)cc(C(=O)NCc2ccc3c(c2)CCN3C(=O)c2ccccc2)c1,0,0,-,0
Cc1ccc(C(=O)N(CCc2ccccc2)Cc2ccccc2)cc1S(=O)(=O)N1CCOCC1,10µM,0,0,0
CN(C)CCCNc1cc(-c2ccccc2)nc2cc(-c3cccc(F)c3)nn12,3.55µM,?,0,0
CC(=O)c1ccc(NS(=O)(=O)c2cc(-c3cc(C)no3)ccc2C)cc1,0,0,-,0
CN(CC(=O)NC(=O)NCc1ccccc1)Cc1cccc(Cl)c1Cl,10µM,0,0,0
Cc1nnc(N2CCCC(C(=O)NCCc3ccc(Cl)cc3)C2)c2nn(-c3ccccc3)c(C)c12 (stereo not given),0,0,-,0
CC(C)(C)c1ccc(Cn2c(=O)cnc3ccccc32)cc1,5.01µM,?,0,0
CCOC(=O)C1CCN(c2nc3ccccc3nc2C(C#N)C(=O)OCCOC)CC1 (stereo not given),0,0,0,0
Clc1ccc(OC2CCN(Cc3nc(CC4CC4)no3)CC2)cc1,2µM,0,0,0
CC(C)(C=O)Cc1cc(C(C)(C)C)c(O)c(C(C)(C)C)c1,11.2µM,0,0,0
CN1N=C2c3ccccc3CCCC2C1c1ccc(F)cc1 (stereo not given),7.1µM,0,0,?
CC(=O)NCCC(=O)N1CCc2c([nH]c3ccccc23)C1c1cccc(Cl)c1 (stereo not given),5µM,0,0,0
CCOC(=O)c1c(C)[nH]c(C)c1S(=O)(=O)N1CCCC(C(=O)N2CCN(c3cc(C)ccc3C)CC2)C1 (stereo not given),?,0,-,0
O=c1[nH]c(/C=C\c2cccc(O)c2)nc(O)c1[N+](=O)[O-],0,0,0,0
CC(C)N(CC#CCC(O)(c1ccccc1)c1ccccc1)CCO,10µM,0,0,0
COc1ccc(-c2csc3ncnc(N4CCN(c5ccccc5OC)CC4)c23)cc1,10µM,0,0,0
COc1cc(OC)c(OC)cc1CNc1sc2c(c1C(=O)Nc1ccccc1OC)CCC2,0,0,-,0
CCCCN(CCCNC(=O)c1ccc(Sc2ccc(Cl)cc2)c(NC(C)=O)c1)c1ccccc1,?,0,-,0
Cc1cccc2[nH]c3c(N4CC=C(c5ccc(F)cc5)CC4)ncnc3c12,10µM,0,0,0
COc1ccccc1NC(=S)NCCSc1ccc(Cl)cc1,0,0,0,0
COc1ccc(C)cc1N(C(=O)c1ccccc1)c1nc2ccccc2s1,?,0,0,0
COc1ccccc1Cc1nc2ccccc2nc1SCC(=O)N1CCC(C)CC1,0,0,0,0
CC1CCN(c2nn3c(=O)c(C(=O)NCc4ccc(Cl)cc4)cnc3s2)CC1,0,0,-,0
O=C(Nc1cccc(F)c1)c1cccnc1NCCc1ccccc1,10µM,0,0,0
Cc1cccc(NC(=O)C23CCC(C)(C2Br)C3(C)C)c1 (stereo not given),3.55µM,0,0,0
SMILES,GLP1R inv ag,GLP1R cytotox,GLP1R ag,PTHR1 ag
COc1ccc(C)cc1NC(=O)c1ccc2c(c1)nnn2C1CCCC1,?,0,-,0
Cc1ccccc1Nc1nc2ccccc2s1,11µM,0,0,0
Cc1ccccc1NS(=O)(=O)c1cc(C(=O)NCCC2=CCCCC2)ccc1C,11.2µM,?,0,0
Cc1ccc(CNc2nc3ccc(Cl)cc3n3nnnc23)cc1,0,0,-,0
CC(C)C(c1nnnn1CC1CCCO1)N1CCN(Cc2ccc3c(c2)OCO3)CC1 (stereo not given),0,0,0,0
CCOC(=O)c1c(NC(=O)CNCCO)sc(C)c1C,0,0,?,0
Clc1cccc(-c2nc(NCCCN3CCOCC3)c3ccccc3n2)c1,10µM,0,0,0
COc1cccc(Cc2nc3ccccc3nc2SCC(=O)NCCc2ccccc2)c1,?,0,0,0
CC(C)(C)OC(=O)N1CCC(c2c(C(=O)N3CCN(c4ccccn4)CC3)cnn2-c2ccc(F)cc2)CC1,0,0,-,0
Cc1c(C(=O)N2CCCCC2)oc2ccc(S(=O)(=O)N3CC(C)CC(C)C3)cc12 (stereo not given),8.91µM,0,0,0
CC1(C)CC2CC(C)(CN2/C=N/c2sc3c(c2C#N)CC(C)(C)NC3(C)C)C1 (stereo not given),1.1µM,?,0,0
O=C(NCCCN1CCOCC1)c1ccc2c(=O)n(Cc3ccc(Cl)cc3)c(=S)[nH]c2c1,2µM,0,0,0
COc1ccc(Cl)cc1NC(=O)CSc1nc(-c2ccccc2)c2ccccc2n1,0,0,-,0
CCOc1ccc(NC(=O)c2ccccn2)cc1,2µM,0,0,0
CCOc1ccccc1NC(=O)c1ccccc1NC(=O)c1ccco1,0,0,0,0
CCOC(=O)c1cnc2c(C)c(Cl)ccc2c1N1CCN(CC)CC1,7.9µM,0,0,0
COc1ccc(C(OCC(O)CNC(C)c2ccccc2)c2ccc(OC)cc2)cc1 (stereo not given),10µM,?,0,0
COc1cccc(CNS(=O)(=O)c2ccc3c(c2)C(C(C)C)C(=O)N3)c1 (stereo not given),0,0,-,0
CCN(CC)CCn1c(-c2ccccc2)csc1=Nc1ccccc1,?,?,-,0
Cc1ccc(N2C(=O)C(CN(C)C)C2c2ccccc2)cc1 (stereo not given),11µM,0,0,0
CSc1ccc(CCNC(=O)CCc2c(C)nc3c(-c4ccccc4)c(C)nn3c2C)cc1,0,0,0,0
O=C(CSc1ccccc1)N1CCc2c([nH]c3ccccc23)C1c1ccc(Cl)cc1 (stereo not given),5µM,0,-,0
Cc1nnc(N2CCN(c3ccccc3F)CC2)c2c1nnn2Cc1ccc(F)cc1,0,0,-,0
C/C(=N\NC(=S)Nc1cccc(C)c1)c1cc2ccccc2o1,0[7.66 µM],?,0,0
COc1ccccc1NC(=O)Nc1ccc(C(=O)N2CCCCC2)cc1,8.9µM,0,0,0
SMILES,GLP1R inv ag,GLP1R cytotox,GLP1R ag,PTHR1 ag
C[N+](C)(C)CC[N+]1(C)Cc2c(Cl)c(Cl)c(Cl)c(Cl)c2C1,-,-,0,-
COc1ccccc1NS(=O)(=O)c1ccc(C)c(NC(=O)NC2CCCCC2)c1,11µM,0,0,0
Cc1c(C)n(Cc2ccc(Cl)cc2)c2ccc(C(=O)NCCN3CCOCC3)cc12,3.55µM,0,0,0
CO[C@]1(NC(=O)Cc2cccs2)C(=O)N2C(C(=O)O)=CC(COC(N)=O)S[C@H]21 (stereo not given in full),-,-,0,-
CNC(=S)N=Nc1c(O)[nH]c2ccccc12,0,11.2µM,0,0
O=C(NC1CC1)c1ccc2c(c1)N(Cc1ccccc1)CCS2,8.9µM,0,0,0
C=C1C(=O)O[C@@H]2[C@H]1CC[C@H](C)[C@]1(O)CCC(=O)[C@@]21C,8.91µM,?,0,0
O=C(c1ccccc1)c1ccc(OCC(O)CNCc2ccc(F)cc2)cc1 (stereo not given),?,0,0,0
S=C(Nc1ccc(Oc2ccccc2)cc1)NC1CCCCCC1,10µM,?,0,0
